Source: PubChem (several laboratories)
ABHD5-PLIN5 inh: ABHD5-PLIN5 protein interaction inhibition; Split G. princeps luciferase complementation, luminescence, 4 h; actives 0.78% (n = 360,000); inhibition, % at 4 µM; Q00G26+Q8WTS1;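 active means inhibition above the mean inhibition across every tested compound plus 3 SD, cut at about 22% in these data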;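 further: 0% = DMSO only wells and the 100% control is not disclosed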
Target sequence (Q00G26 whole entry, looked up): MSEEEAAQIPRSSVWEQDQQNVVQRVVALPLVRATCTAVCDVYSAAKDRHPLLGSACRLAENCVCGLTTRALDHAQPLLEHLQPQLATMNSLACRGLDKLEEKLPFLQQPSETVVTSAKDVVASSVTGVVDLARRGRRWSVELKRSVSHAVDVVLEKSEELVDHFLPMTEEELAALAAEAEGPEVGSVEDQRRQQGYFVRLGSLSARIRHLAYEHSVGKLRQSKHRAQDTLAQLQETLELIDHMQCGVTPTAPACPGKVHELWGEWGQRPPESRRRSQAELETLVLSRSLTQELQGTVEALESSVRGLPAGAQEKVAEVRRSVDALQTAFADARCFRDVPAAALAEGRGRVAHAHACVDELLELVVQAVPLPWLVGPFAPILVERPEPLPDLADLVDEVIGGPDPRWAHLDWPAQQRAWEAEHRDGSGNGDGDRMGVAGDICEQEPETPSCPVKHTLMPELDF
Target sequence (Q8WTS1 whole entry, looked up): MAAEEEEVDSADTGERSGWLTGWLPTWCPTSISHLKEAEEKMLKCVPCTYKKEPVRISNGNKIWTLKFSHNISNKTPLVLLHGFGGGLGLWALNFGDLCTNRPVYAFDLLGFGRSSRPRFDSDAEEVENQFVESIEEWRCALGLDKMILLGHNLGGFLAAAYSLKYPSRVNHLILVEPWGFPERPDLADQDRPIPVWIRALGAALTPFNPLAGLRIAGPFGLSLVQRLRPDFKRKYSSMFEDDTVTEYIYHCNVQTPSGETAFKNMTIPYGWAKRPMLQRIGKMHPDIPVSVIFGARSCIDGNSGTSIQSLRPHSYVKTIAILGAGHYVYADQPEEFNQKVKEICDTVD
EWS-Fli inh: blocks EWS/Fli oncoprotein-driven transcription. A673 NR0B1-luciferase reporter, viability-normalised. inhibition, % at 12.6 µM. actives 0.67% (n = 350,000). AID 651661;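 active means mean inhibition of at least 50% after viability correction, with every replicate also passing that limit; inconclusive means mean reaches 50% but only one of two replicates passes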;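 further: firefly luciferase signal divided by Alamar Blue viability fluorescence both relative to DMSO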
PAX8 inh HTS: lowers PAX8-driven luciferase in RMG-I cells; actives 1.2% (n = 360,000); RMG-I TPO-luciferase reporter, SteadyGlo, 24 h; inhibition, % at 12.6 µM;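 active means mean replicate inhibition at least 60% with every replicate also reaching 60%; inconclusive means only one of the two criteria is met; inactive means mean below 60% and not all replicates reaching 60%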;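 further: luciferase light reporting Pax8 driven TPO promoter activity; plate controls were median of neutral control wells for no effect and mitoxantrone controls for full effect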
Shn3 3UTR inh: Schnurri-3 reporter inhibition in Clone20 osteoblasts | inhibition, % at 12.5 µM | actives 0.52% (n = 360,000) | Clone20 osteoblast Shn3 3'UTR firefly luciferase, 24 h;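 active means mean inhibition of at least 75% with every replicate also reaching 75%; inconclusive means mean inhibition at least 75% but some replicate below; inactive means mean inhibition below 75%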;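 further: 0% = median of neutral control wells and 100% = pilot-screen positive control compound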
TRPM1 prom inh: inhibitors of MITF-driven TRPM1 promoter in melanoma cells. actives 0.83% (n = 330,000). inhibition, % at 12.5 µM. SK-MEL-5 TRPM1 promoter luciferase, 24 h;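 active means mean inhibition across replicates of 60% or more, whatever share of single replicates reaches that level; inconclusive means some that reach 60%, reason not given; inactive means mean inhibition across replicates below 60%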
Peg3 prom inh: Peg3 promoter activity inhibition; HeLa PEG-Prom luciferase reporter, luminescence, overnight; inhibition, % at 20 µM; actives 1.7% (n = 360,000);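 active means inhibition of at least 50% at 20 µM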
An asterisk follows results filed as active; ? = inconclusive; / = no result given. Compounds with a hit are over-represented: about 3% of the library has one in this group of screens.

SMILES	ABHD5-PLIN5 inh	EWS-Fli inh	PAX8 inh HTS	Shn3 3UTR inh	TRPM1 prom inh	Peg3 prom inh
CCOC(=O)N1CCN(C(=O)c2ccc(Cn3c(=S)[nH]c4cc5c(cc4c3=O)OCO5)cc2)CC1	3	/	4	8	63*	8
COc1ccc(F)cc1C1=CC(=O)C[C@H](c2ccc3c(c2)OCO3)C1	6	53*	-2	1	27	10
COc1ccc(CNC(=O)N(C)C[C@@H]2OCc3ccccc3-c3ccccc3C(=O)N([C@@H](C)CO)C[C@@H]2C)cc1	/	4	-7	/	/	/
CCN(Cc1ccccc1)S(=O)(=O)c1ccc(C(=O)N(CCCN(C)C)c2nc3c(C)c(C)ccc3s2)cc1	12	21	0	-11	-4	93*
Cc1nn(-c2ccccc2)c(Cl)c1C(=O)N1CCN(c2ncnc3c2cnn3-c2ccccc2)CC1	1	/	/	70	51	114*
COc1ccc(NC(=O)Nc2cccc3c2O[C@H](CN(C)S(=O)(=O)c2ccc(Cl)cc2)[C@@H](C)CN([C@@H](C)CO)C3=O)cc1	/	-9	13	/	/	/
Cc1cc(S(=O)(=O)c2ccc([N+](=O)[O-])cn2)ccc1Br	16	36	86*	98*	90*	107*
O=C(CNC1CCCC1)Nc1ccc(N2CCCCCC2)cc1	4	8	13	7	-7	-1
COc1cc(CNC(C)(C)CO)ccc1OCC(=O)NC(C)(C)C	-1	/	0	-3	6	11
O=c1oc(Cl)c(Cl)c2ccccc12	4	-9	-13	66	90*	48
COc1ccc(C[C@H]2CN3C(=NC[C@H]3Cc3ccccc3)N2CCNC(=O)c2ccc(C)c(Br)c2)cc1	5	/	/	13	58	95*
O=C1C=C(Nc2ccccc2O)c2ccccc2C1=O	-18	-2	/	25	100*	28
CN(C)CC#Cc1cccc(-c2nc(C(=O)NCCCN3CCOCC3)cc3c2[C@H](CCO)N(S(=O)C(C)(C)C)C3)c1 (stereo not given in full)	/	0	2	/	/	/
C[C@@H]1CN([C@H](C)CO)C(=O)c2cc(C#Cc3ccccc3F)cnc2O[C@@H]1CN(C)C(=O)Cc1cccnc1	/	4	/	/	/	/
CC(C)c1ccc(/C=C/C2=NNC(=O)CC2)cc1	0	11	-62	4	9	-243
COCC(=O)Nc1c(C(=O)Nc2ccc3c(c2)OCO3)oc2ccccc12	-7	-60	-232	-75	-58	-170
CC(C)(C)NC(=O)C(c1cccc2ccccc12)n1c(=O)c(-c2cc3ccccc3[nH]2)nc2ccccc21 (stereo not given)	-7	8	53	/	/	/
C[C@H]1CCCCO[C@@H](CN(C)S(=O)(=O)c2ccccc2)[C@@H](C)CN([C@@H](C)CO)C(=O)c2cc(NC(=O)NC3CCCCC3)ccc2O1	/	14	69*	/	/	/
COc1cc(-c2coc3c(C(=O)NCc4ccc(OC)c(OC)c4)cccc23)ccc1O	-2	27	19	71	/	51*
C=CC[C@@H](CC(=O)N(CCO)Cc1ccccc1)C(=O)N[C@H](C)COC(=O)[C@@H](CC=C)Cc1ccc(F)cc1	12	10	19	1	14	14
CC1C(=O)Nc2ccc(S(=O)(=O)N3CCN(c4cccc(C(F)(F)F)c4)CC3)cc2NC1=O (stereo not given)	6	/	68*	29	16	8
O=C(O)C1CCCN1c1nc(-c2ccc(Cl)c(Cl)c2)cc(C(F)(F)F)n1 (stereo not given)	0	8	77*	5	/	-15
O=C(C[C@@H]1CC[C@@H]2[C@H](COC[C@H](O)CN2Cc2ccc3c(c2)OCO3)O1)Nc1ccc(-c2ccccc2)cc1	/	16	80*	/	/	/
CCCCC(=O)NC(c1ccccc1Cl)c1c(O)ccc2ccccc12 (stereo not given)	2	/	13	5	-17	35
CCCC#Cc1cnc2c(c1)C(=O)N([C@H](C)CO)C[C@@H](C)[C@@H](CN(C)C(=O)Cc1cccnc1)O2	/	-4	/	/	/	/
SMILES	ABHD5-PLIN5 inh	EWS-Fli inh	PAX8 inh HTS	Shn3 3UTR inh	TRPM1 prom inh	Peg3 prom inh
C[C@@H]1CCCCO[C@H](CN(C)S(C)(=O)=O)[C@H](C)CN([C@@H](C)CO)C(=O)c2cc(NC(=O)Nc3ccccc3)ccc2O1	/	-14	10	/	/	/
Cc1ccc(S(=O)(=O)N(C)C[C@@H]2OCCCC[C@@H](C)Oc3ccc(NC(=O)CCC(F)(F)F)cc3C(=O)N([C@@H](C)CO)C[C@H]2C)cc1	/	-11	6	/	/	/
COc1ccc2c3c(n(C)c2c1)[C@@H](CO)N(S(C)(=O)=O)CC31CCN(CC2CCCC2)CC1	/	5	-4	/	/	/
C[C@@H]1CCCCO[C@H](CN(C)C)[C@@H](C)CN([C@H](C)CO)C(=O)c2cc(NC(=O)Nc3ccc(C(F)(F)F)cc3)ccc2O1	/	-6	-2	/	/	/
C[C@@H]1CCCCO[C@H](CN(C)Cc2ccc(C(F)(F)F)cc2)[C@@H](C)CN([C@@H](C)CO)C(=O)c2cc(NC(=O)Cc3ccccc3)ccc2O1	/	-2	85*	/	/	/
CC(C)(C)S(=O)N1Cc2cc(C(=O)Nc3ccc(-c4ccccc4)cc3)nc(-c3cccc(-c4cc5ccccc5o4)c3)c2[C@@H]1CCO (stereo not given in full)	4	-4	16	-10	/	93*
CCC(=O)N(C)C[C@H]1Oc2cc(-c3ccc(OC)cc3)ccc2S(=O)(=O)N([C@@H](C)CO)C[C@@H]1C	/	5	-18	/	/	/
CO[C@@H]1CN(C)C(=O)c2cc(NC(=O)Nc3cccc(F)c3)ccc2OC[C@H](C)N(C(C)=O)C[C@H]1C	/	6	/	/	/	/
CCCCN(C(=O)c1cc(-c2ccc(F)cc2)nc2ccccc12)c1c(N)n(CCCC)c(=O)[nH]c1=O	-4	26	1	6	69*	38
COc1cccc(C#Cc2ccc([C@H]3[C@@H](CO)N(C(=O)C4CCCC4)[C@H]3C#N)cc2)c1	/	2	82*	/	/	/
Cc1ccc(S(=O)(=O)N(C)C[C@H]2Oc3ccc(NC(=O)Nc4ccccc4)cc3CC(=O)N([C@H](C)CO)C[C@@H]2C)cc1	/	-2	21	/	/	/
COc1cc(C(=O)ON=C2C3CC4CC(C3)CC2C4)cc(OC)c1OC	5	33	-3	3	20	76*
NC1=CC(=O)C(=O)c2ccccc21	-25	8	13	4	97*	55*
CO[C@H]1CN(C)C(=O)c2cc(NC(C)=O)ccc2OC[C@H](C)N(C(=O)Cc2cccnc2)C[C@@H]1C	/	-3	-2	/	/	/
Cc1cccc(CN(C)C[C@H]2OCc3cnnn3CCCC(=O)N([C@H](C)CO)C[C@H]2C)c1	/	-1	/	/	/	/
O=C(/C=C/c1ccco1)NCc1ccc(F)cc1	17	-4	-4	7	-5	-17
O=C(N/N=C/c1cccnc1)c1cc(-c2ccc(Cl)cc2)nc2ccccc12	3	12	24	14	9	17
COc1ccc(-c2nc3ccccc3n2Cc2ccccc2)cc1	-3	/	/	3	-8	-1
